Experimental data as given in PubChem BioAssay (NCI).
About 83,000 compounds went through this panel and 20% of them were active in at least one assay; those are over-represented in the sample as a whole.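 Note: values are percent growth. 100 is the growth of untreated cells, values between 100 and 0 indicate rising inhibition; between -100 and 0 indicates cell death.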 Values without a mark were called inactive. Activity calls are given as the source filed them. How the source made its calls: active means growth percent below 10; inactive means the rest.

Columns and labels:
Test in all cases: NCI-60 one-dose screen, 48 h (100 = growth as untreated, 0 = no growth, -100 = all killed)
Details in all cases: 10 µM unless noted
SR leukemia = system: SR leukemia
RPMI-8226 leukemia = system: RPMI-8226 leukemia
OVCAR-8 ovarian = system: OVCAR-8 ovarian
OVCAR-5 ovarian = system: OVCAR-5 ovarian
OVCAR-4 ovarian = system: OVCAR-4 ovarian
SK-OV-3 ovarian = system: SK-OV-3 ovarian
IGROV1 ovarian = system: IGROV1 ovarian
OVCAR-3 ovarian = system: OVCAR-3 ovarian
HS 578T breast = system: HS 578T breast
NCI/ADR-RES ovarian = system: NCI/ADR-RES ovarian
T-47D breast = system: T-47D breast
BT-549 breast = system: BT-549 breast
MDA-MB-435 melanoma = system: MDA-MB-435 melanoma
SW-620 colon = system: SW-620 colon
MCF7 breast = system: MCF7 breast
HCT-116 colon = system: HCT-116 colon
HCC-2998 colon = system: HCC-2998 colon
KM12 colon = system: KM12 colon

SMILES	growth (SR leukemia)	growth (RPMI-8226 leukemia)	growth (OVCAR-8 ovarian)	growth (OVCAR-5 ovarian)	growth (OVCAR-4 ovarian)	growth (SK-OV-3 ovarian)	growth (IGROV1 ovarian)	growth (OVCAR-3 ovarian)	growth (HS 578T breast)	growth (NCI/ADR-RES ovarian)	growth (T-47D breast)	growth (BT-549 breast)	growth (MDA-MB-435 melanoma)	growth (SW-620 colon)	growth (MCF7 breast)	growth (HCT-116 colon)	growth (HCC-2998 colon)	growth (KM12 colon)
Cn1cc(-c2nonc2-c2c[nH]c3ccccc23)c2cccnc21	23.5%	40.8%	47.8%	72.3%	74.5%	41.7%	39.4%	15.2%	36.1%	13%	27%	58.6%	-22.6% (active)	14.1%	19.4%	24.3%	69.9%	20.1%
CC1=C[C@H]2c3c(c(O)c(O)c4oc(-c5ccccc5)cc(=O)c34)[C@H](c3cc(O)c(O)c4oc(-c5ccccc5)cc(=O)c34)[C@H]2C(C)(C)C1	0.0772% (active)	7.2% (active)	8.73% (active)	20%	10.4%	-3.99% (active)	-31.1% (active)	7.79% (active)	5.98% (active)	17.5%	4.7% (active)	0.289% (active)	-32.9% (active)	7.43% (active)	9.62% (active)	-56.3% (active)	0.939% (active)	-14.9% (active)
N#CN1CC[C@H](C(=O)Nc2cc3cc(C(N)=O)ccc3cn2)C1	0.903% (active)	8.19% (active)	1.62% (active)	5.15% (active)	4.32% (active)	-10.2% (active)	15.7%	-14.4% (active)	-0.591% (active)	1.36% (active)	-21.6% (active)	-5.54% (active)	3.57% (active)	6.39% (active)	6.05% (active)	1.69% (active)	-1.56% (active)	1.65% (active)
CN(C)CCN1C(=O)c2cccc3c(N)ccc(c23)C1=O	-19.2% (active)	4.13% (active)	18.1%	36.5%	41.6%	32.2%	27.6%	21.8%	56.8%	40%	-2.59% (active)	89.9%	39.6%	26.6%	-11.3% (active)	15.9%		28.1%
CSc1nc2c(c(=O)[nH]1)C1(C(=O)Nc3ccccc31)c1c(nc(SC)[nH]c1=O)N2	98.8%	108%	110%	93.9%	109%	114%	102%	105%	106%	108%	111%	107%	104%	99.1%	102%	106%	104%	103%
Nc1ccc(-c2cc3c(NCc4ccccc4)ncnc3s2)cc1	81.5%	62.6%	94%	77%	60.6%	102%	49.9%	80%	86.5%	80.7%	52.4%	78.2%	93.7%	105%	72.5%	95.6%	92.6%	88.6%
O=C(/C=C/c1ccc(C(F)(F)F)cc1)Nc1ccc(C=C2c3ccccc3C(=O)c3ccccc32)cc1	18.6%	10.4%	55.7%	84.2%	47.5%	77.9%	111%	44.1%	78.5%	60%	50.3%	57.6%	6.92% (active)	65.3%	46.5%	38.3%	78.3%	25.9%
COc1cccc(C2=NN3C(C2)c2cc(Br)cc(OC)c2OC32CCN(Cc3ccccc3)CC2)c1 (centres undefined)	111%	107%	104%	105%	90.8%	106%	98.6%	105%	94.7%	105%	108%	110%	98.3%	96.3%	96.3%	114%		103%
CCCCN(CCCC)CCCn1c(-c2ccccc2)ccc1-c1ccccc1	42.7%	-2.32% (active)	82.4%	73.4%	37%	81.3%	64.5%	59.2%	82.7%	65.1%	67.4%	74.1%	85.7%	65.1%	58.4%	34.1%		61.7%
O=C1/C(=C/c2ccc(Cl)cc2)SC(=S)N1CCc1ccc(O)cc1	102%	90.6%	97.6%	104%	58.4%	90.9%	14.6%	98.2%	86.1%	98.5%	54.2%	101%	92.9%	101%	114%	102%	107%	93.6%
CC1=C(O)C(=O)C(C(C#N)(C#N)C(C#N)C#N)C1 (centres undefined)	99.3%	106%	101%	109%	107%	99%	102%	94.8%	98.9%	97.7%	107%	95%	96.8%	102%	92.1%	102%	95.3%	97.7%
CC[N+](CC)=c1sc2c(s1)C(c1ccc(Cl)cc1)Oc1ccc(Cl)cc1-2 (centres undefined)	14.8%	-31.4% (active)	10.7%	15.1%	9.29% (active)	-6.15% (active)	9.22% (active)	1.97% (active)	18.3%	88.9%	-2.38% (active)	4.07% (active)	2.5% (active)	2.29% (active)	4.58% (active)	6.48% (active)	-15.1% (active)	-28.8% (active)
Cc1nc(Nc2ccc(F)c(Cl)c2)sc1C(=O)O	5.95% (active)	5.09% (active)	14%	51.2%	21.7%	17.4%	19.3%	23%	18.7%	13.4%	6.86% (active)	-0.289% (active)	20.4%	24.8%	11.9%	8.02% (active)		-3.33% (active)
C/C1=C\CC[C@@]2(C)O[C@H]2[C@H]2OC(=O)C(CN3CCN(CC4C(=O)O[C@H]5[C@H]4CC/C(C)=C/CC[C@@]4(C)O[C@@H]54)CC3)[C@@H]2CC1 (some centres undefined)	66%	79%	91.5%	103%	103%	110%	101%	79.7%	98.7%	101%	81.5%	105%	89.1%	86.3%	74.4%	88%		98.5%
CCC#CC[C@H](O)C/C=C1/C(=O)C=C[C@@H]1C/C=C\CCCC(=O)OC	-8.41% (active)	-13.6% (active)	7.14% (active)	32.4%	29.1%	35.5%	14%	12.5%	52.6%	14.4%	5.68% (active)	-0.591% (active)	1.89% (active)	-12.5% (active)	15.1%	-49.7% (active)		-49% (active)
COc1ccc(SC2c3ccc(C)cc3Oc3nc(N)c(C#N)c(N)c32)cc1 (centres undefined)	-28% (active)	-34.2% (active)	-89.1% (active)	5.64% (active)	-93.5% (active)	44.9%	-82.8% (active)	-93.7% (active)	3.13% (active)	1.24% (active)	-34.5% (active)	-72.9% (active)	-69.6% (active)	-65.2% (active)	-48.6% (active)	-64.4% (active)	-78.9% (active)	3.92% (active)
O=C(O)COc1ccc(Cl)cc1C1CCCCC1	95.4%	102%	103%	107%	109%	107%	117%	115%	105%	104%	114%	117%	107%	104%	104%	101%		103%
